Test results published in PubChem BioAssay AID624330 (Southern Research Specialized Biocontainment Screening …, 2012).
Hit rate of the full screen: of about 340,000 compounds, about 2,100 (0.62%) were called active.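 How the source made its calls: active means first-screen hits whose inhibition reached a set limit at any dose in the follow-up dose series; inconclusive means inhibition above the set first-screen limit but never retested; inactive means the rest.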 The list is a sample of the results. Measured potencies and affinities stand elsewhere.

target: Rac GTPase-activating protein 1 (Homo sapiens) (UniProt Q9H0H5); test: MgcRacGAP GTPase-activating activity inhibitors, confirmation, biochemical, ADP Hunter fluorescence, primary and confirmatory (AID 624330); conditions: MgcRacGAP-stimulated Rac1 GTP hydrolysis, at 30 µM, stronger effect = higher value, GST-tagged Rac1 F28L mutant substrate;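 further: fluorescence reports GDP produced by GAP-driven GTP hydrolysis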
Sequence (Q9H0H5 whole entry, looked up): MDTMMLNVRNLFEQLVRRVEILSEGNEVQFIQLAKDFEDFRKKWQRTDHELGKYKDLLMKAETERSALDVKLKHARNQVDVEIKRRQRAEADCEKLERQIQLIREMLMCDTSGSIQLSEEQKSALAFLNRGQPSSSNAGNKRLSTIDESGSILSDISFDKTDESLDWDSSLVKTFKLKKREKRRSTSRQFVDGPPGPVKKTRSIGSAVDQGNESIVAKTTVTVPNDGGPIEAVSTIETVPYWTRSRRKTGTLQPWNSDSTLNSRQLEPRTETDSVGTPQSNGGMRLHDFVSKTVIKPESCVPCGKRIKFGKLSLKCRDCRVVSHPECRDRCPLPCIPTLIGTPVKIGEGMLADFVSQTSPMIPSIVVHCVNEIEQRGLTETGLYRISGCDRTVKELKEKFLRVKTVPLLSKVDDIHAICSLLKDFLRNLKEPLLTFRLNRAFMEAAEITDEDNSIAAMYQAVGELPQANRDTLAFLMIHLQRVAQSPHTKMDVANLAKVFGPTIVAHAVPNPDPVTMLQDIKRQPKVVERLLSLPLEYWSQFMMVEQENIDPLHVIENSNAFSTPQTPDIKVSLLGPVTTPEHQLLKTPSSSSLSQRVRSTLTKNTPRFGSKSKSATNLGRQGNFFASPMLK

inhibition, inactive:
CCOC(=O)CSc1nc2c(sc(=S)n2-c2ccccc2OC)c(=O)n1-c1ccccc1OC 3.56%
COc1cc(C(C)=O)ccc1OCC(O)CNCC(O)c1ccccc1 (centres undefined) 20.6%
COc1ccc(CCN(C)CC(O)COc2ccc(C(C)=O)cc2OC)cc1OC (centres undefined) 16.6%
CC(=O)Nc1ccc(CN2CCCC(CCC(=O)NCc3ccccc3F)C2)cc1 (centres undefined) 3.48%
CCN1CCN(CCNC(=O)C2CCCN(Cc3nc(-c4cccc(Cl)c4)oc3C)C2)CC1 (centres undefined) 5.46%
O=C(c1cccc(Cl)c1)N1CCN(Cc2ccc3c(c2)OCO3)CC1 7.04%
O=C(c1cccc(C(=O)N2CCN(Cc3ccccc3)CC2)c1)N1CCN(Cc2ccccc2)CC1 9.35%
O=C(c1cccs1)N1CCN(Cc2cccnc2)CC1 30.4%
O=C(c1cccs1)N1CCN(Cc2ccccc2)CC1 7.61%
CCSc1nnc(-c2cccc(S(=O)(=O)N(C)C)c2)n1-c1cc(OC)ccc1OC 1.21%
Cc1ccc(OCCCC(=O)N(C)CC(=O)Nc2ccccc2Cl)cc1 2.87%
CC(C)[C@H](NC(=O)c1ccco1)C(=O)Nc1ccc(N2CCCCCC2)cc1 9.75%
O=C(c1ccccc1)c1c[nH]c(C(=O)NCc2cccnc2)c1 -1.95%
COc1ccc2c(c1)CCc1c(C(=O)N(C)c3ccccc3)noc1-2 7.96%
Cc1ccsc1/C=C(\C#N)C(=O)NCc1ccco1 2.06%
Cc1sccc1/C=N/NC(=O)c1ccco1 3.82%
CC(=O)Oc1ccc(C(=O)Cc2ccc3ccccc3n2)c(O)c1C -0.13%
Cc1c(O)ccc(/C(Cc2ccc3ccccc3n2)=N\N)c1O 14.8%
O=C(NCC1CCCO1)c1cnn2c(C(F)F)cc(C3CC3)nc12 (centres undefined) -0.05%
CCC(CO)Oc1cc(NCc2cccc(F)c2)c2ncn(C(C)C)c2c1 (centres undefined) 6.74%
COc1cc(/C=C/C(=O)OCC(=O)N2CCCCCC2)ccc1OCC#N 3.21%
Nc1ccccc1N1CCN(C(=O)c2ccccc2)CC1 12.8%
COc1ccc(OCc2cc(C(=O)NC(C)c3nc(C)cs3)no2)c(Cl)c1 (centres undefined) 7.35%
Oc1c(Br)cc(C2N=C(c3ccccc3)NO2)cc1Br (centres undefined) -1.87%
Brc1ccc(-c2ccccc2)cc1 1.25%
C/C(=N\NC(=O)CNC(=O)c1ccccc1F)c1ccco1 2.16%
CN(CC(=O)Nc1cc(Cl)cc(Cl)c1)Cc1cccs1 3.5%
COc1ccc(NC(=O)COC(=O)CNC(=O)c2cccs2)cc1Cl 2.23%
O=C(COC(=O)CNC(=O)c1cccs1)Nc1ccccc1C(F)(F)F 8.33%
CCCOC(=O)c1ccc(NC(=O)CN(C)Cc2cccs2)cc1 10.3%
CCN(CC)c1ccc(NC(=O)COC(=O)c2cccs2)cc1 21.8%
CCOc1ccc(NC(=O)COC(=O)Cc2ccsc2)cc1 2.81%
CC(=O)c1ccc(NC(=O)COC(=O)Cc2ccsc2)cc1 8.16%
Cc1ccc(NC(=O)COC(=O)CCC(=O)c2cccs2)cc1 6.66%
